Assay outcomes deposited in PubChem BioAssay by The Scripps Research Institute Molecular Screening Center.
Fam108B inh: Fam108B inhibition, counter-screen for RBBP9 inhibitors; AID 1947; inhibition, % at 9.51 µM; recombinant Fam108B, FP-Rh probe fluorescence polarization; 300,000 compounds, 0.33% hits;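 active means inhibition above the screen mean inhibition plus 3 SD, computed separately per campaign, cut at about 18% in these data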;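 further: inhibitors lower polarization as less probe binds the enzyme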
pPAFAH inh: inhibitors of human plasma PAF acetylhydrolase (pPAFAH) | inhibition, % at 3.39 µM | 330,000 compounds, 1.5% hits | Q13093 | recombinant pPAFAH, FP-rhodamine probe fluorescence polarization;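 active means inhibition above the mean inhibition across the screen plus 3 SD, cut at about 25% in these data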;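 further: inhibitors block binding of the rhodamine activity-based probe so polarization drops; 0% = enzyme with DMSO and 100% = wells lacking pPAFAH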
PME-1 inh: PME-1 (human) inhibition | Q9Y570 | recombinant PME-1, FP-Rh probe fluorescence polarization | inhibition, % at 5.9 µM | 320,000 compounds, 0.53% hits;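 active means inhibition above the campaign mean of all compounds plus 3 SD, cut at about 26% in these data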;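 further: competitive labeling of PME-1 active site by serine hydrolase directed probe; 0% = PME-1 with DMSO and 100% = wells lacking PME-1 enzyme; inhibitors block probe labeling so polarization falls and inhibition rises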
Target sequence (Q9Y570 whole entry, looked up): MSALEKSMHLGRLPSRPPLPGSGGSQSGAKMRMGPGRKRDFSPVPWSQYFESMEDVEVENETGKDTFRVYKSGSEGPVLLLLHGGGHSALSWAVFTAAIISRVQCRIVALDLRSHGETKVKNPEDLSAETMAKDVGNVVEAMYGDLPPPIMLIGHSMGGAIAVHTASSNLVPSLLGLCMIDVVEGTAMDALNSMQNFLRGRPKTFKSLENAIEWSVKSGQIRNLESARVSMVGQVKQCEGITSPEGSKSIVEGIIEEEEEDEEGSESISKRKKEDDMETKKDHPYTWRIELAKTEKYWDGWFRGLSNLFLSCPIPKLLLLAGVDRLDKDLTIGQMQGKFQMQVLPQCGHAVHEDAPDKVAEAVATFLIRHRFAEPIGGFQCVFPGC
PAFAH1B2 inh: PAFAH1B2 (human) inhibition | inhibition, % at 3.39 µM | AID 492953 | P68402 | recombinant PAFAH1B2, FP-rhodamine activity probe, fluorescence polarization | 340,000 compounds, 1.2% hits;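 active means inhibition above the mean of all tested compounds plus 3 SD, cut at about 24% in these data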;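 further: 0% = enzyme with DMSO and 100% = wells lacking PAFAH1B2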
PAFAH1B3 FP inh: PAFAH1B3 (human) inhibition; recombinant PAFAH1B3, FP-rhodamine probe, fluorescence polarization; inhibition, % at 3.39 µM; 340,000 compounds, 0.28% hits; AID 492972;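 active means inhibition above the screen-wide average of all tested compounds plus 3 SD, cut at about 25% in these data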;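 further: 0% = enzyme with DMSO only and 100% = wells lacking PAFAH1B3 protein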
Target sequence (Q15102 whole entry, looked up): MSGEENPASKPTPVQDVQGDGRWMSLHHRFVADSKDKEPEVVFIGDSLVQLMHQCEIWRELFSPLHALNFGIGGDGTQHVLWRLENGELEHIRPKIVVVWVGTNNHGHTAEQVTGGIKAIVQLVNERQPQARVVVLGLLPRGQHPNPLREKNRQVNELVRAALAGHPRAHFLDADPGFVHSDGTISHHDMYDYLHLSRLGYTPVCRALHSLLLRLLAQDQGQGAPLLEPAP
PAFAH2 FP inh: PAFAH2 (human) inhibition; Q99487; recombinant PAFAH2, FP-rhodamine activity probe, fluorescence polarization; inhibition, % at 3.39 µM; 340,000 compounds, 0.99% hits;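 active means inhibition above the mean over all tested compounds plus 3 SD, cut at about 30% in these data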;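 further: inhibitors block probe labeling of enzyme so polarization drops; 0% = enzyme with DMSO and 100% = wells lacking PAFAH2 protein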
* marks the source's active call; other numbers are inactive results; · = no result given. Compounds with a hit are over-represented: about 2.9% of the library has one in this group of screens.

SMILES | Fam108B inh | pPAFAH inh | PME-1 inh | PAFAH1B2 inh | PAFAH1B3 FP inh | PAFAH2 FP inh
Cc1cccc2cc(C#N)c(SCC#N)nc12 | 4 | 2 | 31* | 3 | 7 | -3
O=C(CSc1ccccc1)NC(=O)NCc1ccccc1 | -3 | 6 | -1 | 32* | 2 | 5
Cn1ccnc1C(O)c1ccccc1 (stereo not drawn) | -1 | 5 | 0 | 2 | 2 | 1
Cc1ccc(C(=O)NN2C(=O)c3ccc(S(=O)(=O)c4ccc(C(=O)O)cc4)cc3C2=O)cc1 | 1 | -1 | 2 | 24* | 3 | 5
O=C(O)CCn1cc(/C=C\C(=O)c2ccc(Cl)cc2)c(-c2cccc(Br)c2)n1 | -12 | 2 | -7 | 46* | 6 | 6
CC(NS(=O)(=O)c1ccccc1)C1CC2CCC1C2 (stereo not drawn) | -2 | 7 | 0 | 25* | 3 | 11
Cc1ccc(S(=O)(=O)N2CCC(C(=O)Nc3ccccc3N3CCCCC3)CC2)cc1C | -4 | -1 | 3 | -5 | 1 | -1
COc1cc(S(=O)(=O)N2CCCCC2)ccc1NC(=O)c1ccncc1 | -2 | 4 | -4 | -2 | -5 | 2
CCN(CC)C(=O)c1ccc(-c2nnc(Nc3ccc(C(=O)NC)cc3)c3ccccc23)cc1 | 2 | 1 | -3 | -1 | -3 | 0
Cc1ccc(NC(=O)CCSCCC(=O)Nc2ccc(C)c(C)c2)cc1C | -6 | 5 | -5 | 29* | -8 | -15
Cc1cc(NC(=O)C(C)C)n(-c2nc3ccccc3s2)n1 | 0 | 2 | 2 | 3 | 12 | 4
O=C(COC(=O)C1CC2C=CC1C2)Nc1ccccc1F (stereo not drawn) | 0 | 24 | -6 | -1 | 3 | 34*
COc1ccc(NC(=O)COC(=O)c2cccc(S(=O)(=O)N3CCCCC3)c2)c(OC)c1 | · | 11 | 9 | 0 | 5 | 7
CCOc1ccccc1NC(=O)C(=O)N/N=C/c1cc(Br)ccc1O | 0 | 26* | -1 | 5 | 4 | 10
COC(=O)c1sc2nc(SCc3ccccc3C#N)n(N)c(=O)c2c1C | -7 | -10 | -4 | -3 | -4 | -2
Nc1nonc1C(=O)NCCN=Cc1cc(Cc2ccccc2)cc(Br)c1O | 4 | 33* | -2 | 10 | 6 | 3
O=C1OC(c2ccccc2)=N/C1=C/c1cccc(OC(=O)c2cccs2)c1 | -8 | 0 | -29 | 66* | 2 | -5
Nc1nc(-c2ccc([N+](=O)[O-])cc2)c(C(=O)Nc2ccc(Cl)cc2)s1 | -6 | 5 | 2 | 2 | 7 | 1
Cc1ccc(S(=O)(=O)N2[C@@H](c3ccccc3)C(C(=O)O)=CC[C@H]2c2cccc(C)c2)cc1 | 2 | 2 | -3 | 38* | 18 | 6
O=C(COC(=O)C1=COCCO1)Nc1cccc(S(=O)(=O)N2CCOCC2)c1 | 3 | 10 | 2 | 3 | 2 | 28
Cc1ccc(SCC(=O)NCCC2=CCCCC2)cc1 | -4 | 5 | 0 | 50* | 1 | -2
Cc1ccc(NS(=O)(=O)c2cccc(C(=O)Nc3cc(C)on3)c2)cc1 | -2 | 33* | 4 | 3 | 3 | -5
Cc1cc(C(=O)NNC(=O)CN2C(=O)NC3(CCCCC3)C2=O)c(C)o1 | · | 3 | 1 | 1 | 6 | -3
O=C(COC(=O)c1c(Cl)cccc1Cl)NC1CCCCCCC1 | · | 10 | · | 12 | 6 | 7
OCC1(Cc2cccc(Cl)c2)CCCN(Cc2cnn(-c3ccccc3)c2)C1 (stereo not drawn) | 0 | 2 | 2 | 4 | -4 | 7
SMILES | Fam108B inh | pPAFAH inh | PME-1 inh | PAFAH1B2 inh | PAFAH1B3 FP inh | PAFAH2 FP inh
CCOC(=O)c1c(N)sc2c1CCC1C(=O)N(C3CCCCC3)C(=O)C21 (stereo not drawn) | 0 | 34* | 6 | 4 | 2 | 11
CN1CCN(S(=O)(=O)c2cccc(C(=O)Nc3cc(C(N)=O)cc(C(N)=O)c3)c2)CC1 | 2 | 3 | 5 | 25* | 3 | 3
O=c1[nH]c(C2CCN(S(=O)(=O)c3ccc(C(F)(F)F)cc3)CC2)nc2c1nnn2Cc1ccc(F)cc1 | -3 | 3 | 68* | 9 | -7 | 8
Cc1ccc(-n2nnc(-c3cnc4ccccc4c3)n2)cc1 | -4 | 4 | -5 | 2 | 2 | -2
O=C(NC(=S)Nc1ccc(N2CCCCC2)c(Cl)c1)c1ccc2c(c1)OCCO2 | -5 | 2 | 0 | -9 | -8 | -7
Cc1ccc(S(=O)(=O)N2CCOCC2)cc1NC(=O)COC(=O)c1cccnc1Cl | 4 | 9 | 29* | 5 | -1 | 16
CCN1CCC(n2nccc2NC(=O)c2ccccc2Cl)CC1 | 3 | -5 | -4 | -5 | 7 | -6
C/C(=N\Nc1ccc(Cl)c(C(=O)O)c1)c1ccc[nH]1 | 7 | 33* | -7 | 4 | 17 | 13
O=C(CCCc1ccccc1)NCc1ccc(Cl)cc1 | 3 | 12 | -3 | 1 | 2 | 2
Cc1cccc(NC(=O)Cn2cnc3ccc(S(=O)(=O)N4CCC(C)CC4)cc3c2=O)n1 | -7 | 1 | -1 | 24* | 1 | -1
Cc1sc(NC(=O)C2CCCCC2C(=O)O)c(C(N)=O)c1-c1ccc(C(C)(C)C)cc1 (stereo not drawn) | 0 | -7 | -7 | 26* | -3 | 7
CCOc1cc(NC(=S)NCC2CCCO2)c(OCC)cc1NC(=O)c1cccc(F)c1 (stereo not drawn) | 2 | 8 | -1 | 0 | 6 | 4
O=C(O)CN1C(=O)/C(=C\c2cccc(OCc3ccc(Cl)cc3Cl)c2)SC1=S | · | · | · | 25* | 1 | 25
O=C(COC(=O)c1cc[n+]([O-])cc1)NCc1ccccc1Cl | -1 | 1 | 6 | 4 | 4 | -9
CCOc1ccc(NS(=O)(=O)c2ccc(C(=O)NNC(=O)c3ccccc3O)cc2)cc1 | -1 | 26* | -1 | 3 | 1 | -1
CCCCN(CC)CCCNC(=O)c1cn(C)c2ccc(S(=O)(=O)N(C)C3CCCCC3)cc2c1=O | 4 | 4 | 40* | 1 | 1 | 7
CCCCN(C(=O)c1cccc(-n2cccc2)c1)c1c(N)n(Cc2ccccc2)c(=O)[nH]c1=O | 5 | 33* | -14 | 2 | -5 | 7
COc1ccc(COc2ccc3ccc(=O)oc3c2)cc1 | 1 | 6 | 2 | 4 | 8 | 0
O=C(c1cc(-c2ccco2)on1)N1CCc2ccccc2C1 | 1 | 30* | 3 | 4 | -9 | 0
Cc1onc(NC(=O)NC(=O)c2c(Cl)cccc2Cl)c1Br | -3 | 3 | 26* | -6 | -6 | 6
N#CCC(=O)NNC(=S)Nc1ccccc1C(F)(F)F | 3 | -4 | 10 | 6 | 4 | 4
Cn1c2ccccc2c2cc(/C=N/NC(=O)c3ccccc3F)ccc21 | -1 | 2 | 5 | -6 | 4 | -5
CCCCn1c(/C=N/Nc2nc3ccccc3[nH]2)nc2ccccc21 | 4 | 11 | 52* | 4 | 15 | 2
